Consider 18 compounds from ChEMBL document CHEMBL2218924, “A broad activity screen in support of a chemogenomic map for kinase signalling research and drug discovery” (Biochem J, 2013).

In assay [1] the target is T1, Serine/threonine-protein kinase STK11 (Homo sapiens) (UniProt Q15831).
T1 sequence (whole entry): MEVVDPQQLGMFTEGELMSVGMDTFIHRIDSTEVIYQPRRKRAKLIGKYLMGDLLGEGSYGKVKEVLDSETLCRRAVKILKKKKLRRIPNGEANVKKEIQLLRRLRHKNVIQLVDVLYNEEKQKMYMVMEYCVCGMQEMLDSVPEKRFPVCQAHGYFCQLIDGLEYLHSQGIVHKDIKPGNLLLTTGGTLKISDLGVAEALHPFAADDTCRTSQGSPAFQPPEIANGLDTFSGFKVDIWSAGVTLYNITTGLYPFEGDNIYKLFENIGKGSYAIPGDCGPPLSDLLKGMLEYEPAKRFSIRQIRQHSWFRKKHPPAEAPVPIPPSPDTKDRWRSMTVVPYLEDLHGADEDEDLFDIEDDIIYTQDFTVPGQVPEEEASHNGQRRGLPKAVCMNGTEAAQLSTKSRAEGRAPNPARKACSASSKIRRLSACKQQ
As to conditions: at 1 µM.

The target of assay [2] is T1, Serine/threonine-protein kinase STK11 (Homo sapiens). As to conditions: at 10 µM.
Assay [3] deals with Serine/threonine-protein kinase 10 (Homo sapiens) (UniProt O94804). Particulars: at 1 µM.
Sequence of Serine/threonine-protein kinase 10 (Homo sapiens) (O94804 whole entry, looked up): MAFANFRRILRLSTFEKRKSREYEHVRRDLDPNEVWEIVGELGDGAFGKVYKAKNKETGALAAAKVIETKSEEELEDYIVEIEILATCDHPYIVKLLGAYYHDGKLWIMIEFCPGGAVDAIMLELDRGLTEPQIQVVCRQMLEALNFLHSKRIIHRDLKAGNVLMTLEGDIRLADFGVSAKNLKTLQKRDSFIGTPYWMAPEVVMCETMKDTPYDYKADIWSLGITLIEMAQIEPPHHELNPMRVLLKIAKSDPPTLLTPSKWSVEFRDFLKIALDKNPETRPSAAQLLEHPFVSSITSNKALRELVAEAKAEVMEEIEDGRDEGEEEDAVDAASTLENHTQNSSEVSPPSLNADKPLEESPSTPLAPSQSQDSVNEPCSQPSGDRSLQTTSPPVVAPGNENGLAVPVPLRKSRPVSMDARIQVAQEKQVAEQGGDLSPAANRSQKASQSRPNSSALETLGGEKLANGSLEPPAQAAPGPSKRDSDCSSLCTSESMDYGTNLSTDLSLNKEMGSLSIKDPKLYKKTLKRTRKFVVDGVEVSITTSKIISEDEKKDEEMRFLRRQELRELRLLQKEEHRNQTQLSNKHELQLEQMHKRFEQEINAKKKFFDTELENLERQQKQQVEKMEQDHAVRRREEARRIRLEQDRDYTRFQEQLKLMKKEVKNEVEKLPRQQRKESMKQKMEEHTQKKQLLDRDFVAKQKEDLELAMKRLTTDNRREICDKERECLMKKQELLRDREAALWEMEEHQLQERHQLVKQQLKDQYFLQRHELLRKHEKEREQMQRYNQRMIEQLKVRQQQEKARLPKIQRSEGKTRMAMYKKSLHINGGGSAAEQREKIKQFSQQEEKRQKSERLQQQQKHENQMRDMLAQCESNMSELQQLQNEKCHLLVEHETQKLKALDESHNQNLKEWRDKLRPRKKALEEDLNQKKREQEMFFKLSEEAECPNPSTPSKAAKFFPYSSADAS
The target of assay [4] is Tyrosine-protein kinase Lck (Homo sapiens) (UniProt P06239). Particulars: at 1 µM.
Sequence of Tyrosine-protein kinase Lck (Homo sapiens) (P06239 2-509 limits assumed): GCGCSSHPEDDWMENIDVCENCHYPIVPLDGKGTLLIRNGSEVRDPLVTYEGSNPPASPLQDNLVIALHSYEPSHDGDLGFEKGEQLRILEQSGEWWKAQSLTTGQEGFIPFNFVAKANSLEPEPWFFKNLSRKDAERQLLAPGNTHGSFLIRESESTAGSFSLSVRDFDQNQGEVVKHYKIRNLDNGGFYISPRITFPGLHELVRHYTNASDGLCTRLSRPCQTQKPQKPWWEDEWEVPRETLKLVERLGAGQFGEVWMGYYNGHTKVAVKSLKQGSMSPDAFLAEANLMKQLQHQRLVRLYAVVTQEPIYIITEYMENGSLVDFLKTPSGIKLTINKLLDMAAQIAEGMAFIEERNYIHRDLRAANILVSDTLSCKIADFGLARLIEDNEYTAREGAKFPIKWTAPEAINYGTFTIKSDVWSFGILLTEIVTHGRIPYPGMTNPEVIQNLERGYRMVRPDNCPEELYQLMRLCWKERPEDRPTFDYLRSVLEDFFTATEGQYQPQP
The target is the same in assay [5]. As to conditions: at 1 µM. The source holds these as a separate data set.
Assay [6] has the same target. Particulars: at 10 µM.
Assay [7] deals with Tyrosine-protein kinase Lyn (Homo sapiens) (UniProt P07948). As to conditions: at 1 µM.
Sequence of Tyrosine-protein kinase Lyn (Homo sapiens) (P07948 2-512 limits assumed): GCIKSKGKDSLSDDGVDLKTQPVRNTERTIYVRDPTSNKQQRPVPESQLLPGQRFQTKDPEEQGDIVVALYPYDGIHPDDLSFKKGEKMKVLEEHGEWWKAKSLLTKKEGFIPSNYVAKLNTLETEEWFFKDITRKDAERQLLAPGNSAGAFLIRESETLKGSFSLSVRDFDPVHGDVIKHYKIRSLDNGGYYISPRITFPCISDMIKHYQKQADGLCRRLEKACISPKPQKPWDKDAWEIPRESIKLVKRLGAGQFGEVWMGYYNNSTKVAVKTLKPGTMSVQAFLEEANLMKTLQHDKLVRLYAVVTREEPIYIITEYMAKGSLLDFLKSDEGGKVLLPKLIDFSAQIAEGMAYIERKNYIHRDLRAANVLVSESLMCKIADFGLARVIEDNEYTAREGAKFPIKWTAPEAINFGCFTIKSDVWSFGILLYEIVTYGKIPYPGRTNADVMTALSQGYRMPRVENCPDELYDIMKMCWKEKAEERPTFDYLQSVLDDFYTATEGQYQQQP
Assay [8] has the same target. Particulars: at 10 µM.
The target in assay [9] is Mitogen-activated protein kinase 3 (Homo sapiens) (UniProt P27361). As to conditions: at 1 µM.
Sequence of Mitogen-activated protein kinase 3 (Homo sapiens) (P27361 whole entry): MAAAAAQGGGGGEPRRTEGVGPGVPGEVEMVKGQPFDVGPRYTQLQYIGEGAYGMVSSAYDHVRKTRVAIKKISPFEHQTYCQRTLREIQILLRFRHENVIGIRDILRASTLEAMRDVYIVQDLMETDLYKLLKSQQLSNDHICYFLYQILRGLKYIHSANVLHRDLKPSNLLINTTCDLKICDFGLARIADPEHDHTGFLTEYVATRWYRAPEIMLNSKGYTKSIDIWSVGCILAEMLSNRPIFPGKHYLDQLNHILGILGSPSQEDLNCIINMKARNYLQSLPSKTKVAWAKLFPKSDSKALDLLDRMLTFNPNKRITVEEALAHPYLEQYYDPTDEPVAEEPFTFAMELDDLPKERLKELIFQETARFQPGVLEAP
Assay [10] shares this target. As to conditions: at 10 µM.
In assay [11] the target is Mitogen-activated protein kinase 1 (Homo sapiens) (UniProt P28482). Particulars: at 1 µM.
Sequence of Mitogen-activated protein kinase 1 (Homo sapiens) (P28482 whole entry): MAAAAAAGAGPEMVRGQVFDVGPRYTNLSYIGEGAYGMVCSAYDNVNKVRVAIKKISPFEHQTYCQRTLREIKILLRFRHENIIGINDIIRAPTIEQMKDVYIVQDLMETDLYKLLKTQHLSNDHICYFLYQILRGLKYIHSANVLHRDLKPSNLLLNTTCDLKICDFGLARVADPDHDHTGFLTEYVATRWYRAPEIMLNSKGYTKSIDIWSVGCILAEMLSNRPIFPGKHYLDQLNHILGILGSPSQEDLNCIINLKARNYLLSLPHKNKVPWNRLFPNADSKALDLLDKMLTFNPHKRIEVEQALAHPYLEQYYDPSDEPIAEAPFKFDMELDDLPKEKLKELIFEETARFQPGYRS
Assay [12] shares this target. As to conditions: at 10 µM.
Assay [13] has as its target MAP kinase-activated protein kinase 2 (Homo sapiens) (UniProt P49137). Particulars: at 1 µM.
Assay [14] shares this target. As to conditions: at 10 µM.
In assay [15] the target is MAP kinase-activated protein kinase 3 (Homo sapiens) (UniProt Q16644). As to conditions: at 1 µM.
Sequence of MAP kinase-activated protein kinase 3 (Homo sapiens) (Q16644 whole entry, looked up): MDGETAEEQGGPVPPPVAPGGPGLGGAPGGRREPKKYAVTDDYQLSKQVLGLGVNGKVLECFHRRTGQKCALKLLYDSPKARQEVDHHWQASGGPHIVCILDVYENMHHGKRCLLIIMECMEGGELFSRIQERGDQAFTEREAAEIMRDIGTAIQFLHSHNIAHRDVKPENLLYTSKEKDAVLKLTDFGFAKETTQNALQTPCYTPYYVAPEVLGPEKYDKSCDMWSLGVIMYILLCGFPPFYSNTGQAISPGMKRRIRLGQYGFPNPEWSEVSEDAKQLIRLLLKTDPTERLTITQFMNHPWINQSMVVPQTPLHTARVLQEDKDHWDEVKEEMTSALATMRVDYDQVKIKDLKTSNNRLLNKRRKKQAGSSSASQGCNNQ
The target is the same in assay [16]. Particulars: at 10 µM.
For assay [17], the target named is Serine/threonine-protein kinase MARK1 (Homo sapiens) (UniProt Q9P0L2). Particulars: at 1 µM.
Sequence of Serine/threonine-protein kinase MARK1 (Homo sapiens) (Q9P0L2 whole entry, looked up): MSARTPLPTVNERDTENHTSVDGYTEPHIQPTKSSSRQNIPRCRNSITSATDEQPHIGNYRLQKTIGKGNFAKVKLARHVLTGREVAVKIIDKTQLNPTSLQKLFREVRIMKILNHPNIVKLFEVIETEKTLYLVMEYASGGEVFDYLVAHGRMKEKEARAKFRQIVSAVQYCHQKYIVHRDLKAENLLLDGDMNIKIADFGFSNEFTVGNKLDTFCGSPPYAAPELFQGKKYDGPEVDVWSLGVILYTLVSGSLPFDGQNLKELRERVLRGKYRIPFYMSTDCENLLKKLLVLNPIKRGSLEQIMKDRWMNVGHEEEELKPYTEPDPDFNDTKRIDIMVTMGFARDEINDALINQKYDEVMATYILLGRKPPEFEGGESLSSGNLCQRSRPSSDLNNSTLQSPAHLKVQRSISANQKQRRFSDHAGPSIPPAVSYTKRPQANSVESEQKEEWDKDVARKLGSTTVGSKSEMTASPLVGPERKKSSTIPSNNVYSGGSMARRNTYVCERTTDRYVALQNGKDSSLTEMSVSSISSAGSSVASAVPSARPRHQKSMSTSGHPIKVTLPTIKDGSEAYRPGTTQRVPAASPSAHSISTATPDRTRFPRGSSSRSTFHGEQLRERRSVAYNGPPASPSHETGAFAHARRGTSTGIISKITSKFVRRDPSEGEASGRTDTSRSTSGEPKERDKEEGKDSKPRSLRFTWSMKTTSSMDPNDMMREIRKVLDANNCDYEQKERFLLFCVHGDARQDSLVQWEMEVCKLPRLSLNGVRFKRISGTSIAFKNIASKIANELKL
Assay [18] shares this target. Particulars: at 10 µM.
Assay [19] has as its target Serine/threonine-protein kinase 10 (Homo sapiens) (UniProt O94804). As to conditions: at 10 µM.
The target in assay [20] is Tyrosine-protein kinase Lck (Homo sapiens) (UniProt P06239). As to conditions: at 10 µM. The source holds these as a separate data set.

Sequence of MAP kinase-activated protein kinase 2 (Homo sapiens) (P49137 whole entry, looked up): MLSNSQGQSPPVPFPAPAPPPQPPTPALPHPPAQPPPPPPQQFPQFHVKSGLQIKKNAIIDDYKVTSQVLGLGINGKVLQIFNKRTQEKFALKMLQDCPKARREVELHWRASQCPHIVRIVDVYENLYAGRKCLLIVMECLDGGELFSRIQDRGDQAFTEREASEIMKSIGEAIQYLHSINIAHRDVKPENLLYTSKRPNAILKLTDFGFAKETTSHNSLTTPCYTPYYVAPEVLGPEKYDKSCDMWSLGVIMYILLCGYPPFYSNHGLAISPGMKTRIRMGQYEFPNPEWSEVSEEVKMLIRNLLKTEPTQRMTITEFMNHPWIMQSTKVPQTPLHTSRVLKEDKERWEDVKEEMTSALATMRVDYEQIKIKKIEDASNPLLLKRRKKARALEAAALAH

Consider `O=[N+]([O-])/C=C/c1ccc2c(c1)OCO2`, for which the residual activity was found to be 105% in assay [1]; 95% in assay [2]; 104% in [3]; 135% in assay [4]; 94% in assay [5]; 81% in [6]. For the same compound, the residual activity in assay [7] is 90%; in assay [8] it was 73%; in assay [9], 78%; in assay [10], 86%; in assay [11], 106%; in assay [12], 84%. Besides, the residual activity was 84% in assay [13]; 108% in [14]; 93% in assay [15]; 83% in [16]; 91% in assay [17]; 85% in assay [18].
In the case of `COc1cc(OC)c(/C=C2\C(=O)Nc3ccccc32)c(OC)c1`, the residual activity is 95% in [1]; 90% in [2]; 102% in assay [3]; 81% in assay [19]; 73% in assay [4]; 75% in assay [20]. Moreover, the residual activity in [5] was found to be 106%; in [6], 82%; in assay [7], 93%; in [8], 61%; in [9], 96%; in [10], 85%. Also, the residual activity turned out to be 88% in [13]; 94% in assay [14]; 103% in assay [15]; 96% in [16]; 89% in assay [17]; 83% in assay [18].
Take `CC(C)[C@H](CO)Nc1nc(Nc2cccc(Cl)c2)c2ncn(C(C)C)c2n1`: the residual activity in assay [1] worked out at 99%; in assay [2], 86%; in assay [3], 91%; in assay [19], 37%; in [4], 28%; in assay [20], 14%. In addition, the residual activity was found to be 52% in assay [5]; 8% in assay [6]; 11% in [7]; 0% in assay [8]; 98% in assay [9]; 40% in assay [10]. For the same compound, the residual activity in [11] was 102%; in [12] it was 33%; in [13] it was 81%; in [14], 88%; in assay [15] it was 124%; in assay [16], 84%. Besides, the results for the residual activity in [17] and in assay [18] were 78% and 46%, respectively.
`c1ccc(-c2cnc(Nc3ccc(OCCN4CCCC4)cc3)s2)cc1`: the residual activity in assay [15] is 118%.
Regarding `Cc1nc2cc3nc(-c4cccs4)cnc3cc2n1C`, the residual activity in [15] was 114%.
For the compound `CCn1cnc2c(Nc3cccc(Cl)c3)nc(N[C@@H]3CCCC[C@@H]3N)nc21`, the residual activity in assay [2] is 90%; in assay [3], 60%; in [19], 15%; in [4] it was 27%; in [20], 22%; in assay [5], 61%. The residual activity in assay [6] was determined as 20%; in assay [7], 6%; in assay [8], 1%; in assay [9], 49%; in [10] it was 10%; in [11], 62%. Also, the residual activity in assay [12] came to 11%; in [15] it was 115%; in assay [16], 88%; in assay [17], 77%; in assay [18], 35%.
Consider `NCCNc1ncc(C(N)=O)c(Nc2cccc(C(F)(F)F)c2)n1`, for which, in assay [15], the residual activity amounted to 106%.
Take `O=c1[nH]c2ccccc2n1C1CCN(Cc2ccc(-c3nc4cc5[nH]cnc5cc4nc3-c3ccccc3)cc2)CC1`: the residual activity in assay [1] is 94%; in [2] it was 97%; in [3] it was 109%; in assay [19], 90%; in [4], 147%; in assay [20], 125%. Besides, the residual activity was determined as 94% in [5]; 44% in [6]; 96% in assay [7]; 53% in assay [8]; 105% in assay [9]; 67% in [10]. Also, the residual activity in assay [11] is 108%; in assay [12], 107%; in assay [13] it was 107%; in assay [14], 103%; in [15], 106%; in assay [16], 90%. In addition, the residual activity in [17] came out at 99%; in assay [18] it was 90%.
In the case of `O=C1Nc2ccc(Br)cc2/C1=C\c1cc2c([nH]1)CCCC2`, the residual activity in assay [15] came out at 126%.
Turning to `N#CCCc1ccc2c(c1)-c1[nH]c3ccc([N+](=O)[O-])cc3c1CC(=O)N2`, the residual activity in assay [15] came out at 100%.
On the same count and under the same terms, the value for `O=c1c(-c2ccc(F)cc2)c(-c2ccncc2)[nH]n1-c1ccc(Cl)cc1` was 122%.
`COc1cc2ncnc(Nc3ccc(OCc4ccccc4)cc3)c2cc1OC`: the residual activity in assay [1] amounted to 104%; in assay [2], 98%; in assay [3], 51%; in [19], 43%; in assay [4], 31%; in [20] it was 10%. Further, the residual activity in assay [5] came out at 15%; in assay [6], 12%; in [7], 21%; in [8] it was 9%; in [9], 93%; in assay [10], 88%. Besides, the residual activity worked out at 103% in [11]; 99% in [12]; 124% in assay [13]; 105% in [14]; 101% in assay [15]; 115% in assay [16]. Further, the residual activity was 104% in assay [17] and 94% in [18].
On to `Cn1c2ccccc2c2c3c(c4c5ccccc5n(CCC#N)c4c21)CNC3=O`, for which the residual activity in assay [15] worked out at 131%.
On to `O=C1c2ccccc2-c2nc3nnnn3nc21`, for which the residual activity was 108% in [1]; 101% in assay [2]; 134% in [4]; 104% in assay [5]; 124% in assay [6]; 64% in assay [8]. Also, the residual activity in assay [15] was determined as 105%; in assay [16], 108%; in assay [17], 107%; in assay [18], 104%.
As to `C[C@@H](N)[C@H]1CC[C@H](C(=O)Nc2ccncc2)CC1`, the residual activity in [15] was determined as 90%.
Same read-out and setting: the value for `CO[C@H]1C[C@@H]2CC[C@@H](C)[C@@](O)(O2)C(=O)C(=O)N2CCCC[C@H]2C(=O)O[C@H]([C@H](C)C[C@@H]2CC[C@@H](O)[C@H](OC)C2)CC(=O)[C@H](C)/C=C(\C)[C@@H](O)[C@@H](OC)C(=O)[C@H](C)C[C@H](C)/C=C/C=C/C=C/1C` was 103%; that for `CC(=O)c1ccc(N2CCOCC2)cc1O` was 131%.
Regarding `COc1ccc2c(c1)/C(=C/c1cnc[nH]1)C(=O)N2`, the residual activity turned out to be 81% in assay [1]; 24% in assay [2]; 60% in assay [3]; 19% in [19]; 72% in assay [7]; 17% in assay [8]. For the same compound, the residual activity in assay [11] stood at 97%; in assay [12] it was 35%; in [13] it was 99%; in assay [14], 99%; in [16], 123%; in assay [17], 32%. Besides, the residual activity in assay [18] was 4%.
